Our source for the Potency and activity change, negative = inhibition values is PubChem BioAssay (NCATS).

Inconclusive results are not listed. Unmarked numbers belong to inactive results. Calls of active or inactive are those of the source. Calls come from the whole dose curve; as a rule, active = well fitted curve in the direction sought with a large enough effect; inconclusive = small, poorly fitted or top-dose-only effect, or another doubt; inactive = no such curve, though single readings can be large; an effect the other way counts as inactive or inconclusive.

In one assay the test system is C33A. As to the kind of experiment: Primary qHTS to identify gynecologic anti-cancer compounds using libraries of approved drugs and bioactive compounds (AID 1345084). Note: nearly all actives have a fitted effect of over 55% in size. The conditions noted are these: Gynecologic cancer cell panel viability, ATPlite luminescence, 48 h; series mostly up to 57.5 µM. The essentials:
(§1)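 In this quantitative HTS, cell killing is estimated from loss of ATP-dependent luciferase light. Cells see five compound concentrations over a 48 h exposure.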

In the next assay the test system is CAOV3. Described as above. As to conditions: Gynecologic cancer cell panel viability, ATPlite luminescence, 48 h; series mostly up to 57.5 µM. The essentials:
as §1

For a further assay, the system named is CASKI. The description is as above. As to conditions: Gynecologic cancer cell panel viability, ATPlite luminescence, 48 h; series mostly up to 57.5 µM. The essentials:
as §1

The subject of a further assay is Es-2. The description is as above. As to conditions: Gynecologic cancer cell panel viability, ATPlite luminescence, 48 h; series mostly up to 57.5 µM. The method, boiled down: as §1
For a further assay, the system named is HeLa. The assay is described as above. As to conditions: Gynecologic cancer cell panel viability, ATPlite luminescence, 48 h; series mostly up to 57.5 µM. The method, boiled down: as §1
The next assay has as its system JEG-3. The assay is described as above. The conditions noted are these: Gynecologic cancer cell panel viability, ATPlite luminescence, 48 h; series mostly up to 57.5 µM. The method, boiled down: as §1
In a further assay the test system is OV90. The description is as above. The conditions noted are these: Gynecologic cancer cell panel viability, ATPlite luminescence, 48 h; series mostly up to 57.5 µM. The method, boiled down:
as §1

A further assay deals with PA-1. The description is as above. As to conditions: Gynecologic cancer cell panel viability, ATPlite luminescence, 48 h; series mostly up to 57.5 µM. The essentials: as §1
In another assay the test system is SKOV3. Described as above. The conditions noted are these: Gynecologic cancer cell panel viability, ATPlite luminescence, 48 h; series mostly up to 57.5 µM. The essentials: as §1
In the next assay the test system is Tov-21-G. Described as above. The conditions noted are these: Gynecologic cancer cell panel viability, ATPlite luminescence, 48 h; series mostly up to 57.5 µM. The essentials: as §1
Another assay relates to Tov112D. The description is as above. As to conditions: Gynecologic cancer cell panel viability, ATPlite luminescence, 48 h; series mostly up to 57.5 µM. The essentials:
as §1

For another assay, the system named is Hek293T. The assay is described as above. The conditions noted are these: Gynecologic cancer cell panel viability, ATPlite luminescence, 48 h, control line for the selectivity index; series mostly up to 57.5 µM. The essentials:
as §1

Assay [1] in a line: qHTS assay to identify inhibitors of the type 1 interferon - major histocompatibility complex class I in skeletal muscle: Counter screen cell viability and HiBit confirmation (AID 1347412). Note: nearly all actives have a fitted effect of over 60% in size. As to conditions: iHSKM muscle cells + IFN-b, HiBiT or CellTiter-Glo, 24 h. The essentials:
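CRISPR HLA-B*08:01-HiBit immortalized human myoblasts (C25cl48) stimulated with 4 ng/ml IFN-beta and compounds (12-point 1:3, top 46 uM final) for 24 h at 37 C. Duplicate plates read by HiBit lytic luminescence or CellTiter Glo ATP.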
% is set by controls: 0 for no effect and ±100 for the full control effect; potency is the fitted concentration of half-maximal effect.

With `COc1cc(O)cc(C)c1C(=O)O[C@H]1[C@@H](OC(C)=O)[C@H](n2ccc(=O)[nH]c2=O)O[C@@H]1CO`, the Potency entry in the assay with C33A, in the assay on CAOV3, with CASKI, with Es-2, in the assay on HeLa and in the assay with JEG-3 was “inactive” in each case. Further, the Potency result with OV90, in the assay on PA-1, in the assay with SKOV3, in the assay with Tov-21-G and in the assay with Tov112D was “inactive” throughout.
Take `CC(=O)N1CCN(Cc2ccc([C@H](C)Nc3nccc(N4C(=O)OC[C@@H]4C(C)C)n3)cc2)CC1`: the Potency entry in the assay on C33A, in the assay with CAOV3, in the assay with CASKI, in the assay with Es-2, in the assay with HeLa and in the assay on Hek293T was “inactive” in each case. Further, the Potency entry with OV90, in the assay with SKOV3, in the assay with Tov-21-G and in the assay with Tov112D was “inactive” throughout.
Turning to `CCOCc1cc(OC)c(-c2ccc(C[C@H](NC(=O)c3c(F)cccc3F)C(=O)O)cc2)c(OC)c1`, the Potency entry in the assay on C33A, with CAOV3, in the assay with CASKI, with Es-2, in the assay with HeLa and in the assay on JEG-3 was “inactive” throughout. The Potency result with OV90, in the assay on PA-1, in the assay on SKOV3 and with Tov-21-G was “inactive” in each case.
Take `CC(Cc1cc2c(c(C(N)=O)c1)N(CCCO)CC2)NCCOc1ccccc1OCC(F)(F)F` (centres undefined): the Potency entry in the assay with C33A, with CAOV3, in the assay on CASKI, in the assay on Es-2, in the assay with HeLa and with Hek293T was “inactive” in each case. Moreover, the Potency result in the assay with OV90, in the assay on PA-1, in the assay with SKOV3, in the assay with Tov-21-G and in the assay with Tov112D was “inactive” throughout.
As for `CC1=C(CCC(C)CC(=O)O)[C@@]2(C)CCCC(C)(C)C2CC1=O` (some centres undefined), the Potency entry in the assay with C33A, in the assay with CAOV3, in the assay on CASKI, with Es-2, in the assay on HeLa and in the assay on JEG-3 was “inactive” in each case. For the same molecule, the Potency result with OV90, in the assay on PA-1, in the assay with SKOV3, in the assay on Tov-21-G and with Tov112D was “inactive” throughout.
As to `Nc1nc(Nc2ccc(S(N)(=O)=O)cc2)n(C(=S)Nc2c(F)cccc2F)n1`, the Potency entry in the assay with C33A, in the assay with CAOV3, in the assay on CASKI, in the assay with Es-2, in the assay on JEG-3 and in the assay on OV90 was “inactive” throughout. The Potency entry with PA-1 and in the assay with SKOV3 was “inactive” each time. The Potency with HeLa is 15.8 µM (active).
As to `COc1c(/C=C/C(C)(C)O)ccc2c1C(=O)OCc1cc(C)cc(O)c1O2`, the Potency result in the assay with C33A, with CAOV3, in the assay with CASKI, in the assay on Es-2, with HeLa and in the assay with JEG-3 was “inactive” each time. For the same molecule, the Potency entry in the assay with OV90, in the assay on PA-1, with Tov-21-G and in the assay with Tov112D was “inactive” in each case.
As for `CS(=O)(=O)c1ccc(-c2nnc(/C=C/c3nnc(-c4ccc(C#N)cc4)o3)n2-c2ccccc2Cl)nc1`, the Potency entry in the assay with C33A, with CAOV3, in the assay on CASKI, in the assay on Es-2, with HeLa and in the assay with JEG-3 was “inactive” each time. The Potency entry in the assay with OV90, in the assay with PA-1, in the assay with SKOV3, with Tov-21-G and in the assay on Tov112D was “inactive” throughout.
As to `COc1ccc2c(OC)c3ccoc3nc2c1OC`, the Potency result in the assay with C33A, in the assay with CAOV3, in the assay on CASKI, with Es-2, with Hek293T and in the assay on JEG-3 was “inactive” throughout. Further, the Potency entry in the assay on OV90, in the assay with PA-1, in the assay with SKOV3, with Tov-21-G and in the assay on Tov112D was “inactive” each time.
`Cc1nc([C@](C)(O)CO)sc1-c1cnc(N)c(O[C@H](C)c2cc(F)ccc2-n2nccn2)c1`: the Potency entry in the assay on C33A, in the assay with CAOV3, in the assay on CASKI, in the assay on Es-2, in the assay with JEG-3 and in the assay on SKOV3 was “inactive” in each case. Besides, the Potency entry in the assay on Tov112D was “inactive”. For the same molecule, the Potency in the assay with HeLa is 8.91 µM (active); in the assay on PA-1 it was 11.2 µM (active).
Take `Cc1c(NC(=O)c2cc(C(N)=O)nc3cc(F)ccc23)c(C(F)(F)F)nn1Cc1ccc(C#N)cc1`: the Potency result in the assay on C33A, with CAOV3, in the assay on CASKI, in the assay on Es-2, in the assay on Hek293T and with JEG-3 was “inactive” in each case. The Potency result in the assay with OV90, with PA-1, with Tov-21-G and in the assay on Tov112D was “inactive” throughout. The Potency in the assay with SKOV3 was 2.24 µM (active).
Consider `FC(F)(F)c1cc(-c2ncn(/C=C\c3nnco3)n2)cc(C(F)(F)F)c1`, for which the Potency entry with C33A, with CAOV3, in the assay with CASKI, in the assay with HeLa, with OV90 and in the assay with SKOV3 was “inactive” each time. The Potency result in the assay on Tov-21-G and in the assay on Tov112D was “inactive” in each case. Further, the Potency with Es-2 is 3.16 µM (active).
In the case of `COc1c2c(c(C)c3c1C(=O)OC3)OC1(C)CC(O)C(C(C)(C)O)C(C)(CCC(=O)O)C1C2` (centres undefined), the Potency entry in the assay on C33A, in the assay on CAOV3, in the assay on CASKI, in the assay on Es-2, in the assay on Hek293T and with JEG-3 was “inactive” each time. Also, the Potency entry in the assay with OV90, in the assay on PA-1, with SKOV3, with Tov-21-G and with Tov112D was “inactive” each time.
For the molecule `NC(=O)c1cccc(-c2cc(OC(=O)NC3CCCCC3)ccc2O)c1`, the Potency result with C33A, with CAOV3, in the assay with CASKI, in the assay with Es-2, with HeLa and with JEG-3 was “inactive” throughout. Further, the Potency entry in the assay with OV90, in the assay with PA-1 and in the assay on SKOV3 was “inactive” throughout.
Regarding `CO[C@H]1C[C@@H]2CC[C@@H](C)[C@@](O)(O2)C(=O)C(=O)N2CCCC[C@H]2C(=O)O[C@H]([C@H](C)C[C@@H]2CC[C@H](n3cnnn3)[C@H](OC)C2)CC(=O)[C@H](C)/C=C(\C)[C@@H](O)[C@@H](OC)C(=O)[C@H](C)C[C@H](C)/C=C/C=C/C=C/1C`, the Potency entry in the assay with C33A, with CAOV3, with CASKI, in the assay with Es-2, in the assay on HeLa and in the assay with JEG-3 was “inactive” throughout. Also, the Potency result in the assay on OV90, with PA-1, in the assay with SKOV3 and in the assay with Tov112D was “inactive” throughout.
Turning to `CCOc1cc(C(=O)N2CCC(N3CCN(C)CC3)CC2)ccc1Nc1ncc2c(n1)N(C1CCCC1)c1ccccc1C(=O)N2C`, the Potency result with C33A, in the assay on CASKI, in the assay on Es-2, in the assay with HeLa, in the assay on Hek293T and in the assay on OV90 was “inactive” throughout. Further, in the assay on Tov112D, the Potency entry is “inactive”. Moreover, the figures for the Potency (in the assay on CAOV3; in the assay with SKOV3; in assay [1] (HiBiT)) were 31.6 µM (active), 35.5 µM (active) and 12.5 µM (active), respectively. In addition, in [1] (Viability, at 45.9 µM (top of the series)), the activity change, negative = inhibition was -25.1%.
